The sample as a whole holds a higher share of hits than the screen did.
KDM5B inhibitor – Primary screen for KDM5B Histone Demethylases FDH-coupled qHTS. KDM5B demethylase, FDH-coupled NADH fluorescence (FDH is formaldehyde dehydrogenase). Potency, µM (doses to about 57.7 µM), most hits filed as inhibitors. actives 2.6% (n = 220,000); active = well fitted inhibition curve with a large enough effect; note: 0% is about no effect; nearly all actives have a fitted effect of over 70% in size
Target sequence (Q9UGL1 whole entry, looked up): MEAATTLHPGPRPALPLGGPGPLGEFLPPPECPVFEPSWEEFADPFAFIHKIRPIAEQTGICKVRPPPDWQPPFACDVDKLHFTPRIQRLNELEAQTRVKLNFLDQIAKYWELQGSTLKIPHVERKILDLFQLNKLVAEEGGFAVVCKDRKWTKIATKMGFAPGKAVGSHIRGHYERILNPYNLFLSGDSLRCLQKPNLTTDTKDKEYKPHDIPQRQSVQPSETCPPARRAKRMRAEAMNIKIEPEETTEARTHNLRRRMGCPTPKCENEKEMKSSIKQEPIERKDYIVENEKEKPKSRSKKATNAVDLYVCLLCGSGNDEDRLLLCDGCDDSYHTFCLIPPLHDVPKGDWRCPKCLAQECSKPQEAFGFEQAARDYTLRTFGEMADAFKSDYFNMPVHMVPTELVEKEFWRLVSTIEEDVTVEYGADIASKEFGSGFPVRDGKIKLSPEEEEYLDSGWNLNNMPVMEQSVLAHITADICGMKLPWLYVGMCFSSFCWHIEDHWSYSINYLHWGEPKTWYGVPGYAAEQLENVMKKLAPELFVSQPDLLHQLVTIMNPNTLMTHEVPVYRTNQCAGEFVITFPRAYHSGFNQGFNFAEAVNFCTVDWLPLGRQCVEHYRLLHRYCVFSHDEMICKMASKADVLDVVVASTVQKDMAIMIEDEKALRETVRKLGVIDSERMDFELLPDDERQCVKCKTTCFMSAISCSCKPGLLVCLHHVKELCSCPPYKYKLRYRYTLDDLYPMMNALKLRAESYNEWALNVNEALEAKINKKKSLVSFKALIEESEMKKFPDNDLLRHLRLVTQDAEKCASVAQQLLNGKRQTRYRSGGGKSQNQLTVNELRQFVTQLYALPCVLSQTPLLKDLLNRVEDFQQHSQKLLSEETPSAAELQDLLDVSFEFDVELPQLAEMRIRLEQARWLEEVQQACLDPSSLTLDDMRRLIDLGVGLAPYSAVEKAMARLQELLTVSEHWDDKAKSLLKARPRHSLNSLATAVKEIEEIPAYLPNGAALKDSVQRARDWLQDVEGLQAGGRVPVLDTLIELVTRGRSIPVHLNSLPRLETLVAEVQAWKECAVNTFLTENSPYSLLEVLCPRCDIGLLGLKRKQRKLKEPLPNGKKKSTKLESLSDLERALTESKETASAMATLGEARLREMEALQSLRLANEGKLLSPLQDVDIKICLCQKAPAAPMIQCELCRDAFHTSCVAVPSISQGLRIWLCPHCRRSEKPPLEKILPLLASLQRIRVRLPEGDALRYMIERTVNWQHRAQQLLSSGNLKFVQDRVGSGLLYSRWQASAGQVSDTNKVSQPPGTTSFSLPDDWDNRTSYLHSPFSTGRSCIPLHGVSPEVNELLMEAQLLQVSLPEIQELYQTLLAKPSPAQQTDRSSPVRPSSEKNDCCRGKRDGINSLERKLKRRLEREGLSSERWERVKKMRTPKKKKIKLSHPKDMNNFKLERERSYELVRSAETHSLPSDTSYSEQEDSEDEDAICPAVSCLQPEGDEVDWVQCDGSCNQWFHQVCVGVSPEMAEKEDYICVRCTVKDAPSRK
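Measured: NADH fluorescence change, 30 min, RT. System: KDM5BΔAP 200 nM final, H3K4me3 peptide, α-KG, Fe(II), ascorbate, NAD⁺ plus FDH, pH 7.5 HEPES. Compounds: titrated, 10 min pre-incubation with enzyme.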
* hit, by the source's call; i = inactive. Potency is the fitted concentration of half-maximal effect.

SMILES	KDM5B inhibitor
CC(C)CNC(=O)C1CCc2ncc(-c3ccsc3)n2C1 (centres undefined)	i
Cc1ccc(NC(=O)CC2Oc3ccccc3NC2=O)cc1C (centres undefined)	i
C[S+](=O)([O-])c1ccc(-c2nc(C(=O)N3CCOCC3)n3ccccc23)cc1	i
CC(=O)Nc1cccc(-c2nccc3c(=O)cc(N4CCOCC4)oc23)c1	35µM*
COc1ccc(C(=O)Nc2c(NCC3CCCCC3)c3ccccc3oc2=O)cc1	i
CCCCSc1nc2sc3c(c2c(=O)n1-c1ccccc1C)CC(C)(C)OC3	i
COc1ccc(-c2cc(N3CCCC(NC(=O)c4ccc(OC)c(OC)c4)C3)n[nH]2)cc1 (centres undefined)	i
CCN(CC)c1sc(S(=O)(=O)c2ccc(C)cc2)nc1S(=O)(=O)c1ccc(C)cc1	i
CNc1ccc(-c2noc([C@@H]3CCCN3Cc3cnc4ccccc4c3)n2)cn1	i
O=C(CCC[C@H]1NC[C@@H]2C[C@H]1CN(Cc1ccccc1)C2)NCCCn1cccn1	i
O=C1CC(c2nnc(Cc3c(F)cccc3Cl)o2)CN1c1ccccc1 (centres undefined)	i
CCn1cnnc1-c1nn(C)c2c1CN(C(=O)CC(C)C)CC2	i
O=C([C@H]1CCCO1)N1CCC(c2cc(-c3ccccc3Cl)n[nH]2)CC1	i
CCn1nc(C)c(CNC(=O)C2(CCO)CC23CCOCC3)c1C (centres undefined)	i
COc1ccccc1Nc1nc(N2CCOCC2)c2cnn(C)c2n1	i
O=C(NCCc1cccs1)c1cc(-c2ccccc2)n[nH]1	i
COc1ccc(CCNC(=O)C2CCN(C(=O)c3ccccc3C)CC2)cc1	i
COCCNC(=O)c1c(C)noc1-c1cc(OC)c(OC)c(OC)c1	28µM*
c1cc(-c2ccnc3nc(C4CCCCC4)nn23)ccn1	32µM*
COc1ccccc1Nc1nc(-c2ccccc2F)nc2ccccc12	i
CC1=C[C@@H](CNC(=O)C(C)(C)C)[C@H](C(C)C)C[C@H]1CC(=O)N1CCN(c2ccccn2)CC1	20µM*
COc1cccc(-c2cc3c(=O)n(CCNC(=O)Cc4ccccc4C)ccn3n2)c1	i
CCOCCNC(=O)c1c(C)noc1-c1ccc(OC)cc1	i
CC(=O)NC1(C)CCN(Cc2ccc(-c3cccc4ncccc34)cc2)C1 (centres undefined)	40µM*
Cn1cc(CN2CCN(c3cnccn3)CC2)c(-c2ccc(C3CCCCC3)cc2)n1	28µM*
SMILES	KDM5B inhibitor
CN(C)c1cc(=O)c2ccnc(-c3ccccc3F)c2o1	i
CC(C)c1nc(CNC(=O)c2ccc(OC3CCN(C(=O)C4CC4)CC3)cc2)cs1	i
CCONC(=O)COc1ccc(Nc2ccccc2)cc1	i
CCOc1cc(C(=O)NC2CCN(c3cc(-c4ccc(OC)cc4)[nH]n3)C2)cc(OCC)c1OCC (centres undefined)	i
O=C(Nc1nn(-c2cccc(F)c2)c2cccc(N3CCOCC3)c12)C1CCC1	32µM*
Cc1cccc(-n2cnc3cc(C(=O)NCc4ccccc4Cl)ccc32)c1	i
COCCC(=O)N1CC(c2nc(CCOc3cccc(C)c3)no2)C1	i
CC(C)NC(=O)c1cccc(NC(=O)Nc2cccc(Cl)c2)c1	i
O=C(NC1CCCCCC1)c1ccc(CS(=O)c2cccc(Cl)c2)o1 (centres undefined)	i
Cc1ccsc1C(=O)NCC1Cn2cccc2CN1C (centres undefined)	32µM*
N#Cc1cccc(Oc2ccc(Cl)c(Oc3cccc(C#N)c3C#N)c2)c1C#N	i
Cc1ccc(-c2cc(-c3cccnc3)c3cncn3c2)cn1	35µM*
CC(C)COc1cccc(C(=O)Nc2cccc(C(F)(F)F)c2)c1	i
CCCc1cc(C(=O)N2CCC(=O)N(CC3CC3)C(C(C)C)C2)cs1 (centres undefined)	i
CC(=O)NCCCC(=O)N1CCC2(CC1)CN(C(=O)Cc1ccc(O)cc1)CCO2	i
O=C(NCCc1cccnc1)c1ccccc1Cl	i
COc1ccc(-c2ccnc(N[C@H]3CO[C@H]4[C@@H]3OC[C@H]4OC(=O)Nc3cccc(C(F)(F)F)c3)n2)cc1	22µM*
Cc1cc(CN2C[C@@H](CO)[C@H](c3ccccn3)C2)n(C)n1	i
CC(C)(C)OC(=O)N1CC(Nc2ccc(Cl)cc2)C1	i
NC1CCN(CCCc2ccccc2)CC1	i
COc1ccc(-c2ccc3ncc(Nc4ccnc(N5CCOCC5)c4)n3n2)cc1OC	i
Cc1ccc(CN2CCc3nc(C4CC4)nc(-c4ccc(O)cc4)c3CC2)cc1	i
C=CCNC(=O)c1c[nH]c2cccnc12	126µM*
CCn1cc(C(=O)N2C[C@@H](CN3CCN(C)CC3)[C@@H](CO)C2)cn1	i
COc1ccc(CNC(=O)c2cccc(C(F)(F)F)c2)cc1C(=O)O	i
SMILES	KDM5B inhibitor
COc1ccc(-c2csc3ncnc(Nc4cccc(F)c4)c23)cc1	i
O=C(Nc1cc(C(F)(F)F)ccc1Cl)c1noc2c1CCC2	i
C=CCNC(=O)c1cc2cccnn2n1	32µM*
O=Cc1c[nH]c2cc(Cl)ccc12	i
Cc1ccccc1Cn1cc(CN2[C@H](Cc3ccccc3)COc3cc(Br)ccc3S2(=O)=O)nn1	i
CC1(C)CC(CCNc2ncncn2)(c2ccccc2)CCO1 (centres undefined)	i
Cc1ccc(S(=O)(=O)CC(=O)Nc2cc(C)on2)cc1	i
COc1ccc(-c2noc([C@@H]3CCCN3Cc3ccccc3OC)n2)cn1	i
CCn1cc(-c2nc3c([nH]2)CC(C)(C)CNC3=O)cn1	i
C=CCNC(=O)CSc1ccc2c(c1)OCCCO2	i
O=C(c1ccoc1)N1CCC2(CC1)CN(c1ccncn1)CC2CO (centres undefined)	i
COCCn1cnnc1SCc1nc2cc(Cl)ccc2n1C	i
COc1ccc(-c2nc(C3CC3)nc3c2CCN(C(=O)c2ccccc2F)CC3)cc1	i
O=C(Cc1c[nH]c2ncc(-c3cccnc3)cc12)NC1CC1	i
COc1ccc(-c2nc(-c3nnn4c3COC(c3ccccc3Cl)C4)no2)cc1F (centres undefined)	13µM*
O=C(NCCc1ccccc1)c1nc(-c2ccc(Cl)cc2)n2c1CCCCC2	i
O=C(O)CCCc1c[nH]c2ccccc12	i
COc1ccccc1CCNC(=O)C1CC(=O)N(c2n[nH]c3cccc(F)c23)C1 (centres undefined)	22µM*
Cc1ccc(-c2ccc3nnc(CNC(=O)c4ccco4)n3n2)cc1	32µM*
CCOC(=O)c1cnc2c(Cl)cccc2c1NCCN1CCOCC1	i
COCCNc1nc2cc(C(=O)N3CC[C@H](CO)[C@@H](O)C3)ccc2n1C	28µM*
CCc1cc(Nc2ccc(OC)cc2OC)n2ncnc2n1	i
O=C(NCc1ccccn1)C(=O)N1CCN(C(=O)c2cc3ccccc3[nH]2)CC1	i
